Several values for one entry are separate records, joined by “and”; a condition that tells them apart may be missing. Equal entries are not always repeated. More than one record can exist for a structure, and the calls need not agree. Activity calls are given as the source filed them. Rule for the calls: active = hit-call score of the fitted dose curve at least 0.9, where 1 is the maximum; inactive = score below 0.9.
Experiments:
[1] = read-out: Thrombomodulin, THBD (gene 7056); assay: BSK_CASM3C_Thrombomodulin: BioMAP Diversity Plus: CASM3C Assay for Thrombomodulin Biomarker Activity (AID 2283051); settings: primary human coronary artery smooth muscle cells; actives raise or lower the signal;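 note: thrombomodulin protein level measured by ELISA 24 h after dosing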
[2] = read-out: Tissue Factor, F3 (gene 2152); assay: BSK_CASM3C_TissueFactor: BioMAP Diversity Plus: CASM3C Assay for Tissue Factor Biomarker Activity (AID 2283052); settings: primary human coronary artery smooth muscle cells; actives raise or lower the signal;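 note: cell surface tissue factor protein level read by ELISA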
[3] = read-out: Interferon-gamma inducible Protein 10 (IP10), CXCL10 (gene 3627); assay: BSK_hDFCGF_IP10: BioMAP Diversity Plus: hDFCGF Assay for Interferon-gamma inducible Protein 10 (IP10) Biomarker Activity (AID 2283053); settings: primary human foreskin fibroblasts; actives raise or lower the signal
Summary of the method: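 Primary foreskin fibroblasts, human; 24 h compound exposure; IP-10 by ELISA; bidirectional fit vs DMSO.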

[4] = read-out: Urokinase-type plasminogen activator receptor (uPAR), PLAUR (gene 5329); assay: BSK_CASM3C_uPAR: BioMAP Diversity Plus: CASM3C Assay for Urokinase-type plasminogen activator receptor (uPAR) Biomarker Activity (AID 2283054); settings: primary human coronary artery smooth muscle cells; actives raise or lower the signal;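 note: cell-surface uPAR protein level quantified by ELISA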
[5] = read-out: Vascular cell adhesion molecule 1 (VCAM1), VCAM1 (gene 7412); assay: BSK_CASM3C_VCAM1: BioMAP Diversity Plus: CASM3C Assay for Vascular cell adhesion molecule 1 (VCAM1) Biomarker Activity (AID 2283055); settings: primary human coronary artery smooth muscle cells; actives raise or lower the signal;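 note: VCAM-1 protein level quantified by ELISA on the cells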
[6] = read-out: Collagen III, COL3A1 (gene 1281); assay: BSK_hDFCGF_CollagenIII: BioMAP Diversity Plus: hDFCGF Assay for Collagen III Biomarker Activity (AID 2283056); settings: primary human foreskin fibroblasts; actives raise or lower the signal
Summary of the method: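 Human foreskin primary fibroblasts were exposed to test chemicals for 24 h, after which collagen III was quantified by ELISA. Activity was fitted bidirectionally against DMSO as negative control and baseline.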

[7] = read-out: Epidermal growth factor receptor (EGFR), EGFR (gene 1956); assay: BSK_hDFCGF_EGFR: BioMAP Diversity Plus: hDFCGF Assay for Epidermal growth factor receptor (EGFR) Biomarker Activity (AID 2283057); settings: primary human foreskin fibroblasts; actives raise or lower the signal
Summary of the method: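 hDFCGF system, primary human foreskin fibroblasts; compound 24 h; EGFR measured by ELISA; DMSO = negative control/baseline; bidirectional fitting.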

[8] = read-out: Interleukin-8 (IL8), CXCL8 (gene 3576); assay: BSK_hDFCGF_IL8: BioMAP Diversity Plus: hDFCGF Assay for Interleukin-8 (IL8) Biomarker Activity (AID 2283058); settings: primary human foreskin fibroblasts; actives raise or lower the signal
Summary of the method: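 hDFCGF human dermal fibroblasts; 24 h chemical exposure; IL-8 by ELISA; bidirectional curve fit vs DMSO baseline; gain or loss of signal scored.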

[9] = BSK_hDFCGF_Proliferation: Cell Proliferation Assessment in the BioMAP Diversity Plus: hDFCGF Assay (AID 2283059); settings: primary human foreskin fibroblasts;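 note: curves fitted for both rise and fall of signal versus DMSO baseline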
Summary of the method: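 This proliferation readout used SRB total-protein staining of human foreskin fibroblasts […], normalized to DMSO with bidirectional curve fitting.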

[10] = read-out: Macrophage colony-stimulating factor (MCSF), CSF1 (gene 1435); assay: BSK_hDFCGF_MCSF: BioMAP Diversity Plus: hDFCGF Assay for Macrophage colony-stimulating factor (MCSF) Biomarker Activity (AID 2283060); settings: primary human foreskin fibroblasts; actives raise or lower the signal
Summary of the method: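 Human foreskin primary fibroblasts were treated with test chemical for 24 h, and M-CSF was then measured by ELISA. Data were fitted bidirectionally against DMSO as the negative control and activity baseline.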

[11] = BSK_hDFCGF_SRB: Viability Assessment in the BioMAP Diversity Plus: hDFCGF Assay (AID 2283061); settings: primary human foreskin fibroblasts;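 note: cells exposed to compound for 24 h before the read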
Summary of the method: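 Human foreskin primary fibroblasts were treated with compound and assessed 24 h after dosing. Total protein was measured by sulforhodamine B staining (0.1% SRB after 10% TCA fixation, 560 nm read) as a cytotoxicity marker, with bidirectional fitting against DMSO baseline.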

[12] = read-out: TIMP metallopeptidase inhibitor 1 (TIMP1), TIMP1 (gene 7076); assay: BSK_hDFCGF_TIMP1: BioMAP Diversity Plus: hDFCGF Assay for TIMP metallopeptidase inhibitor 1 (TIMP1) Biomarker Activity (AID 2283062); settings: primary human foreskin fibroblasts; actives raise or lower the signal
Summary of the method: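 Primary human foreskin fibroblasts in the hDFCGF system were dosed with compound for 24 h, then TIMP-1 was measured by ELISA. Activity was fitted bidirectionally relative to DMSO control; parallel SRB staining assessed cytotoxicity.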

[13] = read-out: Monokine induced gamma interferon (MIG), CXCL9 (gene 4283); assay: BSK_hDFCGF_MIG: BioMAP Diversity Plus: hDFCGF Assay for Monokine induced gamma interferon (MIG) Biomarker Activity (AID 2283063); settings: primary human foreskin fibroblasts; actives raise or lower the signal
Summary of the method: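 ELISA read-out of MIG from primary human dermal fibroblasts 24 h post-dosing. Gain or loss of signal fitted bidirectionally, DMSO as baseline.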

[14] = read-out: Matrix Metallopeptidase 1 (MMP1), MMP1 (gene 4312); assay: BSK_hDFCGF_MMP1: BioMAP Diversity Plus: hDFCGF Assay for Matrix Metallopeptidase 1 (MMP1) Biomarker Activity (AID 2283064); settings: primary human foreskin fibroblasts; actives raise or lower the signal
Summary of the method: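 hDFCGF primary fibroblasts (human foreskin); chemical added; 24 h; MMP1 by ELISA; bidirectional fit vs DMSO.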

[15] = read-out: Vascular cell adhesion molecule 1 (VCAM1), VCAM1 (gene 7412); assay: BSK_hDFCGF_VCAM1: BioMAP Diversity Plus: hDFCGF Assay for Vascular cell adhesion molecule 1 (VCAM1) Biomarker Activity (AID 2283065); settings: primary human foreskin fibroblasts; actives raise or lower the signal
Summary of the method: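 Primary human foreskin fibroblasts (hDFCGF system) were dosed with chemical and VCAM-1 was measured by ELISA 24 h later. Bidirectional curve fitting used DMSO as negative control and activity baseline.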

[16] = read-out: Plasminogen activator inhibitor-1 (PAI1), SERPINE1 (gene 5054); assay: BSK_hDFCGF_PAI1: BioMAP Diversity Plus: hDFCGF Assay for Plasminogen activator inhibitor-1 (PAI1) Biomarker Activity (AID 2283066); settings: primary human foreskin fibroblasts; actives raise or lower the signal
Summary of the method: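 Primary dermal fibroblasts (human foreskin), hDFCGF system; compound 24 h; PAI-1 by ELISA; bidirectional fit vs DMSO control.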

[17] = read-out: Intercellular Adhesion Molecule 1 (ICAM1), ICAM1 (gene 3383); assay: BSK_KF3CT_ICAM1: BioMAP Diversity Plus: KF3CT Assay for Intercellular Adhesion Molecule 1 (ICAM1) Biomarker Activity (AID 2283067); settings: primary human keratinocytes with fibroblasts; actives raise or lower the signal
Summary of the method: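 Human keratinocyte plus foreskin fibroblast primary co-culture was exposed to chemical for 24 h. ICAM-1 was then quantified by ELISA, and the data were fit bidirectionally against DMSO as the negative control and baseline.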

[18] = BSK_KF3CT_SRB: Viability Assessment in the BioMAP Diversity Plus: KF3CT Assay (AID 2283069); settings: primary human keratinocytes with fibroblasts;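 note: fitted for both signal gain and loss against DMSO baseline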
Summary of the method: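 Keratinocytes co-cultured with foreskin fibroblasts (human primary); chemical added, 24 h; fix 10% TCA, stain 0.1% SRB, A560. Bidirectional fit vs DMSO.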

[19] = read-out: Interleukin-1 alpha (IL1a), IL1A (gene 3552); assay: BSK_KF3CT_IL1a: BioMAP Diversity Plus: KF3CT Assay for Interleukin-1 alpha (IL1a) Biomarker Activity (AID 2283070); settings: primary human keratinocytes with fibroblasts; actives raise or lower the signal
Summary of the method: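 Chemicals were dosed onto co-cultured human keratinocytes and foreskin fibroblasts, IL-1a was quantified by ELISA at 24 h, and activity was fitted in both directions relative to DMSO controls.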

[20] = read-out: Interferon-gamma inducible Protein 10 (IP10), CXCL10 (gene 3627); assay: BSK_KF3CT_IP10: BioMAP Diversity Plus: KF3CT Assay for Interferon-gamma inducible Protein 10 (IP10) Biomarker Activity (AID 2283068); settings: primary human keratinocytes with fibroblasts; actives raise or lower the signal
Summary of the method: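 Signal is secreted/surface IP-10 by ELISA in a human primary skin co-culture of keratinocytes and foreskin fibroblasts, taken 24 h post-dosing; DMSO served as negative control.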

Measured: AC50

CCCC1COC(Cn2cncn2)(c2ccc(Cl)cc2Cl)O1 (centres undefined)
inactive: [2] | [3] | [4] | [5] | [6] | [7] | [8] | [10] | [11] | [12] | [13] | [14] | [15] | [16] | [17] | [18] | [19]
active: [1] 7.5 µM | [9] 4.49 µM

CO/C=C(/C(=O)OC)c1ccccc1Oc1cc(Oc2ccccc2C#N)ncn1
inactive: [1] | [2] | [4] | [5] | [7] | [8] | [9] | [10] | [11] | [12] | [13] | [14] | [15] | [16] | [17] | [20] | [18] | [19]
active: [6] 16.9 µM [middle of 4 runs] | [9] 30.2 µM and 34.3 µM and 25.5 µM

COC(=O)C(C)Oc1ccc(Oc2ccc(Cl)cc2Cl)cc1 (centres undefined)
active: [9] 29.5 µM and 36.7 µM | [17] 25.1 µM | [19] 5.15 µM
inactive: [1] | [2] | [4] | [5] | [6] | [7] | [8] | [9] | [10] | [11] | [12] | [13] | [14] | [15] | [16] | [17] | [18] | [19]

COc1nc(C)nc(NC(=O)NS(=O)(=O)c2ccccc2Cl)n1
inactive: [1] | [2] | [3] | [4] | [5] | [6] | [7] | [8] | [9] | [10] | [11] | [12] | [13] | [14] | [16] | [17] | [18] | [19]

O=C(Nc1ccccc1)Nc1ccnc(Cl)c1
inactive: [1] | [2] | [3] | [4] | [5] | [6] | [8] | [9] | [10] | [11] | [12] | [13] | [14] | [16] | [17] | [18] | [19]
active: [7] 0.148 µM

CC(Oc1ccc(Cl)cc1Cl)C(=O)O (centres undefined)
inactive: [1] | [2] | [3] | [4] | [5] | [6] | [7] | [8] | [9] | [10] | [11] | [12] | [13] | [14] | [16] | [17] | [18] | [19]

From PubChem BioAssay (EPA / NIEHS)
